Only some compounds are listed: those with a hit (about 9.2% of all), similar ones and a draw of the others.
ELG1 DNA repair – qHTS screen for small molecules that inhibit ELG1-dependent DNA repair in human embryonic kidney (HEK293T) cells expressing luciferase-tagged ELG1 | HEK293T ELG1-luciferase reporter, luminescence, 16 h; DNA damage induced by 5-fluorouridine | Potency, µM (highest dose often 46.1 µM), most hits filed as inhibitors | hit rate 2.3% among 330,000; note: nearly all actives have a fitted effect of over 55% in size
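DMSO vehicle served as the neutral condition. Each well held 2,000 cells given 5-fluorouridine plus compound; after 16 hr at 37 °C/5% CO2, ONE-Glo was added and luciferase measured 30 min later.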
NPC1 prom act – qHTS Assay for NPC1 Promoter Activators; Huh7 NPC1 promoter luciferase reporter, 24 h; Potency, µM (series often up to 9.22 µM), usual class: activators; hit rate 2.4% among 320,000; note: nearly all actives have a fitted effect of over 60% in size
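Cells: Huh7 expressing luciferase under the NPC1 promoter, 1500/well. Seeded 2 h, compound added, incubated 24 h at 37 °C. Luciferase reagent, 10 min ambient, then luminescence.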
ELG1 genotox – qHTS screen for small molecules that induce genotoxicity in human embryonic kidney (HEK293T) cells expressing luciferase-tagged ELG1; hit rate 1.3% among 330,000; Potency, µM (doses to about 46 µM), actives largely listed as activators; HEK293T ELG1-luciferase reporter, luminescence, 16 h; note: nearly all actives have a fitted effect of over 60% in size
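ELG1-luciferase HEK293T cells, 2,000/well; compound pinned in; 16 hr, 37 °C, 5% CO2; ONE-Glo, 30 min RT; luminescence on CCD imager.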
FLuc counter – qHTS profiling assay for firefly luciferase inhibitor/activator using purifed enzyme and Km concentrations of substrates (counterscreen for miR-21 project); Luciferin 4-monooxygenase (Photinus pyralis), P08659; purified FLuc, Km substrates, luminescence inhibition; Potency, µM (highest dose often 57.5 µM), most hits filed as inhibitors; hit rate 6.9% among 360,000; note: nearly all actives have a fitted effect of over 55% in size
Target sequence (P08659 whole entry, looked up): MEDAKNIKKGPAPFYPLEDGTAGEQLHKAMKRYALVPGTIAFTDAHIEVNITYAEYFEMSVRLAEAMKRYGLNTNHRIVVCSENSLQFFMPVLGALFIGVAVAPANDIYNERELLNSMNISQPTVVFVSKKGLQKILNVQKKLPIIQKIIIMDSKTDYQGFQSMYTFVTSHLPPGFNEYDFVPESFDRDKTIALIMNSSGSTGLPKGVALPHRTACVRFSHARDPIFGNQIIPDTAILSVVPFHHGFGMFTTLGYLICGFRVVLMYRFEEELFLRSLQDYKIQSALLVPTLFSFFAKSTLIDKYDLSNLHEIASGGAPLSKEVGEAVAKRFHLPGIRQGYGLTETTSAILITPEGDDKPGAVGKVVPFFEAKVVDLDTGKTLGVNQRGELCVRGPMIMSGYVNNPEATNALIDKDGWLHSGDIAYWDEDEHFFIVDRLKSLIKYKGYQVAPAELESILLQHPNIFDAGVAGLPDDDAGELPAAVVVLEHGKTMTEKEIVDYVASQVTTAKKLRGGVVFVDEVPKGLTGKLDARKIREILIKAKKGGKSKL
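Biochemical qHTS of compounds, final roughly 60 µM downward over six points, against 10 nM purified firefly luciferase using Km concentrations of substrates (10 uM D-luciferin, 10 uM ATP) in Tris acetate pH 7.5 buffer; luminescence output.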
SMN2 splice enh – qHTS Assay for Enhancers of SMN2 Splice Variant Expression; HEK293 SMN2-luciferase splicing reporter, luminescence, 30-36 h; Potency, µM (titrated, usually from 46.1 µM), usual class: activators; hit rate 2.8% among 210,000; note: nearly all actives have a fitted effect of over 55% in size
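qHTS luciferase splicing reporter: luminescence rises when SMN2 exon 7 is included in transfected HEK293 cells. Compound exposure lasted 30-36 h at 37C, with 4.5 mM final sodium butyrate as control, followed by a ONE-Glo read.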
Rab9 promoter act – qHTS Assay for Rab9 Promoter Activators | Huh7 Rab9 promoter-luciferase reporter, luminescence, 24 h | Potency, µM (titrated, usually from 9.22 µM), most hits filed as activators | hit rate 2.8% among 320,000; note: nearly all actives have a fitted effect of over 60% in size
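Huh7 reporter line, Rab9 promoter upstream of luciferase. Compound exposure 24 h at 37 °C in reduced-serum medium with 10% FBS. Read-out: luminescence.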
Numbers stand for hits; [ ] = another dose, or the depositor's remark. Calls come from the whole dose curve; as a rule, active = well fitted curve in the direction sought with a large enough effect; inconclusive = small, poorly fitted or top-dose-only effect, or another doubt; inactive = no such curve, though single readings can be large; an effect the other way counts as inactive or inconclusive.

Cc1sc2ncnc(Sc3ccccc3C(=O)Nc3ccc(Br)cc3)c2c1C was read as ELG1 DNA repair inconclusive, NPC1 prom act inactive, ELG1 genotox inactive, FLuc counter inactive and Rab9 promoter act inactive.
COc1cccc(OC)c1C(=O)NC(=S)Nc1cc(-c2nc3ccccc3[nH]2)ccc1Cl was read as ELG1 DNA repair 8.2µM, NPC1 prom act inactive, ELG1 genotox inactive, FLuc counter inconclusive, SMN2 splice enh inactive and Rab9 promoter act inactive.
`CCNc1nc(NCC)nc(OCCNS(=O)(=O)c2cc(C)ccc2C)n1` gave ELG1 DNA repair inconclusive, NPC1 prom act inactive, ELG1 genotox inactive, FLuc counter inactive, SMN2 splice enh inactive and Rab9 promoter act inactive.
`Brc1ccccc1-c1nnc(COc2cccc3cccnc23)o1` gave ELG1 DNA repair inconclusive, NPC1 prom act inactive, ELG1 genotox inactive, FLuc counter inconclusive, SMN2 splice enh inconclusive and Rab9 promoter act inactive.
For COc1ccc(NC(=O)NCc2c(-n3cccc3)sc3c2CCCC3)c(OC)c1 the results were FLuc counter inactive.
Screening Cc1ccccc1NC(=S)c1nc2ccccc2[nH]1 returned ELG1 DNA repair inconclusive, NPC1 prom act inactive, ELG1 genotox inactive, FLuc counter 11µM, SMN2 splice enh inactive and Rab9 promoter act inactive.
`COc1cc(/C=C(\C#N)c2nc3ccccc3[nH]2)cc(OC)c1O` gave ELG1 DNA repair inactive, NPC1 prom act inactive, ELG1 genotox inactive, FLuc counter 12µM, SMN2 splice enh inactive and Rab9 promoter act inactive.
Screening O=C(COc1ccc(Cl)cc1)NCCNC(=O)c1cnccn1 returned ELG1 DNA repair inactive, NPC1 prom act inactive, ELG1 genotox inactive, FLuc counter inactive and Rab9 promoter act inactive.
For CC(C)(C)c1ccc2c(c1)OC(C(=O)N/N=C\c1ccc(-c3cccc(C(=O)O)c3)o1)CO2 (stereo unspecified) the results were ELG1 DNA repair inconclusive, NPC1 prom act inactive, ELG1 genotox inactive, FLuc counter 19µM and Rab9 promoter act inactive.
Screening CCC(c1nnnn1CS(=O)(=O)c1ccc(C)cc1)N1CCN(c2nc3ccccc3s2)CC1 (stereo unspecified) returned ELG1 DNA repair 8.2µM, NPC1 prom act inactive, ELG1 genotox inactive, FLuc counter inactive, SMN2 splice enh inactive and Rab9 promoter act inactive.
Screening N#CCCN1CCN(C(=S)c2ccc(-c3ccc(Cl)cc3)o2)CC1 returned ELG1 DNA repair inconclusive, NPC1 prom act inactive, ELG1 genotox inconclusive, FLuc counter 21µM, SMN2 splice enh inactive and Rab9 promoter act inactive.
O=C(NNc1nc2c(F)cccc2s1)C1=COCCO1 was read as ELG1 DNA repair inactive, NPC1 prom act inactive, ELG1 genotox inactive, FLuc counter inactive, SMN2 splice enh inactive and Rab9 promoter act inactive.
Screening Cn1cnc([N+](=O)[O-])c1Sc1ncnc2nc[nH]c12 returned ELG1 DNA repair 0.206µM, NPC1 prom act inactive, ELG1 genotox inactive, FLuc counter inactive, SMN2 splice enh inactive and Rab9 promoter act inactive.
`Clc1ccc(C2CSc3c4ncnc-4ncn32)cc1` (stereo unspecified) gave ELG1 DNA repair inactive, NPC1 prom act inactive, ELG1 genotox inactive, FLuc counter inactive and Rab9 promoter act inactive.
For Cc1ccc(S(=O)(=O)N(C)CC(=O)NCC(c2ccco2)N(C)C)cc1 (stereo unspecified) the results were ELG1 DNA repair inactive, NPC1 prom act inactive, ELG1 genotox inactive, FLuc counter inactive and Rab9 promoter act inactive.
For CN1C(=O)S/C(=C/c2cccnc2)C1=O the results were ELG1 DNA repair inactive, NPC1 prom act inactive, ELG1 genotox inactive, FLuc counter inactive, SMN2 splice enh inactive and Rab9 promoter act inactive.
Screening COc1ccc(NC(=O)c2ccco2)cc1NC(=O)c1cccs1 returned ELG1 DNA repair inactive, NPC1 prom act inactive, ELG1 genotox inactive, FLuc counter inactive, SMN2 splice enh 4.5µM and Rab9 promoter act inactive.
`COc1cc(/C=C(\C#N)C(=O)NCCc2ccccc2)cc(OC)c1O` gave ELG1 DNA repair inactive, NPC1 prom act inactive, ELG1 genotox inactive, FLuc counter inactive and Rab9 promoter act inactive.
Cc1cc(C)c2cc(CN(Cc3ccco3)C(=O)NCc3ccccc3)c(=O)[nH]c2c1 was read as ELG1 DNA repair 8.2µM, NPC1 prom act inactive, ELG1 genotox inactive, FLuc counter inactive and Rab9 promoter act inactive.
`Cc1nc2ccc(NC(=S)NC3CCCCC3)cc2nc1C` gave ELG1 DNA repair inconclusive, NPC1 prom act inconclusive, ELG1 genotox inactive, FLuc counter 16.9µM, SMN2 splice enh inactive and Rab9 promoter act 3.55µM.
For CCCCOc1ccc(C(=O)Nc2cccc(C)n2)cc1 the results were ELG1 DNA repair inconclusive, NPC1 prom act 3.5µM, ELG1 genotox inactive, FLuc counter 3µM, SMN2 splice enh inconclusive and Rab9 promoter act inconclusive.
O=C(CSc1ncccc1C(=O)O)Nc1ccc2c(c1)OCCO2 was read as ELG1 DNA repair inactive, NPC1 prom act inactive, ELG1 genotox inactive, FLuc counter 10.7µM and Rab9 promoter act inactive.
`N/C(=N\O)c1ccc(NC(=O)c2cccs2)cc1` gave ELG1 DNA repair inconclusive, NPC1 prom act inconclusive, ELG1 genotox inconclusive, FLuc counter 17µM, SMN2 splice enh inactive and Rab9 promoter act 3.5µM.
`Cc1ccc(S(=O)(=O)N2CCN(Cc3cc(=O)n4ccccc4n3)CC2)cc1C` gave ELG1 DNA repair inactive, NPC1 prom act inactive, ELG1 genotox inactive, FLuc counter inactive and Rab9 promoter act inactive.
COc1cc(SC)ccc1C(=O)Nc1c(Cl)cncc1Cl was read as ELG1 DNA repair inactive, NPC1 prom act inactive, ELG1 genotox inactive, FLuc counter inactive, SMN2 splice enh inactive and Rab9 promoter act inactive.
Screening O=C(c1cc(-c2ccccc2)on1)N1CCN(Cc2ccc3c(c2)OCO3)CC1 returned ELG1 DNA repair inactive, NPC1 prom act inactive, ELG1 genotox inactive, FLuc counter inactive, SMN2 splice enh inactive and Rab9 promoter act inactive.
`Cc1nn2c(-c3ccccc3)ccnc2c1-c1ccccc1` gave ELG1 DNA repair inconclusive, NPC1 prom act inconclusive, ELG1 genotox inconclusive, FLuc counter 5.4µM, SMN2 splice enh inactive and Rab9 promoter act inconclusive.
For Cn1cccc1CC(=O)N/N=C/c1ccc(C(C)(C)C)cc1 the results were ELG1 DNA repair inconclusive, NPC1 prom act inactive, ELG1 genotox inactive, FLuc counter 17µM and Rab9 promoter act inconclusive.
COC(=O)c1ccc(CNC(=O)CSC(C)C(=O)Nc2cc(C)on2)cc1 (stereo unspecified) was read as ELG1 DNA repair inactive, NPC1 prom act inactive, ELG1 genotox inactive, FLuc counter inactive and Rab9 promoter act inactive.
`COC(=O)Cc1ccc(NC(=O)c2cccs2)cc1` gave ELG1 DNA repair inconclusive, NPC1 prom act inconclusive, ELG1 genotox inactive, FLuc counter 21µM, SMN2 splice enh 11µM and Rab9 promoter act 2.8µM.
CCCCc1ccc(-c2nc(NC(=O)C3C4CCC(O4)C3C(=O)O)sc2C)cc1 (stereo unspecified) was read as ELG1 DNA repair inconclusive, NPC1 prom act inactive, ELG1 genotox 16µM, FLuc counter 21µM, SMN2 splice enh inactive and Rab9 promoter act inactive.
